About 410 targets per protein were measured; listed, in parts, are those with the strongest signals and a random draw of the rest.
Columns and labels:
Assay in all cases: glycan array binding signal (z-score within array); higher = stronger binding
Conditions in all cases: glycan notation: IUPAC condensed, linker removed
Fuc(a1-2)Gal(b1-4)Glc = target: Fuc(a1-2)Gal(b1-4)Glc
In short: (§1)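 Glycan array data were curated from 3228 arrays in the Consortium for Functional Glycomics database and kept only where the protein sequence was available. Glycan names were converted to IUPAC-condensed notation, and columns mapping to the same glycan were averaged. The binding signal is a within-array Z-score, averaged across arrays of the same protein sequence at different concentrations or buffers and across linkers. Negative Z-scores can be read as non-binding.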

Fuc(a1-2)Gal(b1-4)GlcNAc = target: Fuc(a1-2)Gal(b1-4)GlcNAc
In short: as §1

[1] = target: Fuc(a1-2)Gal(b1-4)GlcNAc(b1-3)GalNAc
In short: as §1

[2] = target: Fuc(a1-2)Gal(b1-4)GlcNAc(b1-3)[Fuc(a1-3)[Gal(b1-4)]GlcNAc(b1-6)]Gal(b1-4)Glc
In short: as §1

[3] = target: Fuc(a1-2)Gal(b1-4)[Fuc(a1-3)]GlcNAc(b1-2)[Fuc(a1-2)Gal(b1-4)[Fuc(a1-3)]GlcNAc(b1-4)]Man(a1-3)[Fuc(a1-2)Gal(b1-4)[Fuc(a1-3)]GlcNAc(b1-2)Man(a1-6)]Man(b1-4)GlcNAc(b1-4)GlcNAc
In short: as §1

[4] = target: Fuc(a1-2)Gal(b1-4)[Fuc(a1-3)]GlcNAc(b1-3)Gal(b1-4)[Fuc(a1-3)]GlcNAc(b1-3)Gal(b1-4)[Fuc(a1-3)]GlcNAc
In short: as §1

[5] = target: Fuc(a1-2)[Gal(a1-3)]Gal(b1-3)GlcNAc(b1-6)GalNAc
In short: as §1

[6] = target: Fuc(a1-2)[Gal(a1-3)]Gal(b1-4)GlcNAc(b1-3)[Fuc(a1-2)[Gal(a1-3)]Gal(b1-4)GlcNAc(b1-6)]GalNAc
In short: as §1

[7] = target: Fuc(a1-2)[GalNAc(a1-3)]Gal(b1-3)GlcNAc
In short: as §1

[8] = target: Fuc(a1-2)[GalNAc(a1-3)]Gal(b1-4)GlcNAc(b1-2)Man
In short: as §1

[9] = target: Fuc(a1-2)[GalNAc(a1-3)]Gal(b1-4)[Fuc(a1-3)]GlcNAc(b1-3)GalNAc
In short: as §1

[10] = target: Fuc(a1-3)[Gal(b1-4)]Glc6S
In short: as §1

[11] = target: Fuc(a1-3)[Gal(b1-4)]GlcNAc(b1-2)Man
In short: as §1

Fuc(a1-4)GlcNAc = target: Fuc(a1-4)GlcNAc
In short: as §1

Gal(a1-3)Gal(b1-3)GlcNAc = target: Gal(a1-3)Gal(b1-3)GlcNAc
In short: as §1

[12] = target: Gal(b1-4)GlcNAc(b1-2)Man(a1-6)Man(b1-4)GlcNAc(b1-4)GlcNAc
In short: as §1

[13] = target: Gal(b1-4)GlcNAc(b1-3)Gal(b1-4)GlcNAc(b1-3)[Gal(b1-4)GlcNAc(b1-3)Gal(b1-4)GlcNAc(b1-6)]GalNAc
In short: as §1

GalNAc(a1-3)GalNAc = target: GalNAc(a1-3)GalNAc
In short: as §1

GalNAc(b1-4)GlcNAc = target: GalNAc(b1-4)GlcNAc
In short: as §1

[14] = target: GalNAc(b1-4)GlcNAc(b1-2)Man
In short: as §1

GalNAc(b1-4)GlcNAc6S = target: GalNAc(b1-4)GlcNAc6S
In short: as §1

GalNAc3S(b1-4)GlcNAc3S = target: GalNAc3S(b1-4)GlcNAc3S
In short: as §1

Glc(b1-4)Glc = target: Glc(b1-4)Glc
In short: as §1

GlcA(b1-6)Gal = target: GlcA(b1-6)Gal
In short: as §1

[15] = target: GlcNAc(b1-3)Gal(b1-4)GlcNAc(b1-3)Gal(b1-4)GlcNAc(b1-2)[GlcNAc(b1-3)Gal(b1-4)GlcNAc(b1-3)Gal(b1-4)GlcNAc(b1-6)]Man(a1-6)[GlcNAc(b1-3)Gal(b1-4)GlcNAc(b1-3)Gal(b1-4)GlcNAc(b1-2)Man(a1-3)]Man(b1-4)GlcNAc(b1-4)[Fuc(a1-6)]GlcNAc
In short: as §1

[16] = target: GlcNAc(b1-3)Gal(b1-4)GlcNAc(b1-3)Gal(b1-4)GlcNAc(b1-3)Gal(b1-4)GlcNAc(b1-2)[GlcNAc(b1-3)Gal(b1-4)GlcNAc(b1-3)Gal(b1-4)GlcNAc(b1-3)Gal(b1-4)GlcNAc(b1-6)]Man(a1-6)[GlcNAc(b1-3)Gal(b1-4)GlcNAc(b1-3)Gal(b1-4)GlcNAc(b1-3)Gal(b1-4)GlcNAc(b1-2)Man(a1-3)]Man(b1-4)GlcNAc(b1-4)[Fuc(a1-6)]GlcNAc
In short: as §1

[17] = target: GlcNAc(b1-3)Gal(b1-4)GlcNAc(b1-3)GalNAc
In short: as §1

[18] = target: GlcNAc(b1-3)[GlcNAc(b1-4)][GlcNAc(b1-6)]GlcNAc
In short: as §1

[19] = target: GlcNAc(b1-6)Gal(b1-4)GlcNAc
In short: as §1

[20] = target: Man(a1-3)[Man(a1-6)]Man(b1-4)GlcNAc(b1-4)[Fuc(a1-6)]GlcNAc
In short: as §1

B1: SP16663B-bot-321-25-321 (Bacteroides ovatus) (protein)
chain: DDDDEVTMNSKFYLSTKVFPVDSYEASLSVILKDNSVVVNELQPNYRFVACATERLSKDVKITADSDDNLVSAYNKANDTEYNILPAENYSFTNKTVTIENGESVSGDSIKIELLNVGSLTTEGGYLLPVTISSIEGNNLDALSSNRGVVYLKIQNIHVNVESGQPAEGTLIADRSGWTVKVAPTTRGDAKNLIDGTNSDVARDGGAEYWLTVDIGKVQTLTGIRNKCYASSYSPTAVEVFTSSDGAKWKSIGAVTISKSGTQYIKFSKAVETRYLKYYVKQGPNTVSLTEFDLYAK
- glycan array binding signal (z-score) (Fuc(a1-2)Gal(b1-4)Glc): -0.653
- glycan array binding signal (z-score) (Fuc(a1-2)Gal(b1-4)GlcNAc): -0.156
- glycan array binding signal (z-score) [1]: -0.106
- glycan array binding signal (z-score) [2]: -0.632
- glycan array binding signal (z-score) [3]: -0.394
- glycan array binding signal (z-score) [4]: -0.007
- glycan array binding signal (z-score) [5]: -0.437
- glycan array binding signal (z-score) [6]: 1.9
- glycan array binding signal (z-score) [7]: 0.071
- glycan array binding signal (z-score) [8]: 1.04
- glycan array binding signal (z-score) [9]: 0.604
- glycan array binding signal (z-score) [10]: 1.36
- glycan array binding signal (z-score) [11]: 0.558
- glycan array binding signal (z-score) (Fuc(a1-4)GlcNAc): 21.5
- glycan array binding signal (z-score) (Gal(a1-3)Gal(b1-3)GlcNAc): 0.607
- glycan array binding signal (z-score) [12]: -0.62
- glycan array binding signal (z-score) [13]: 1.04
- glycan array binding signal (z-score) (GalNAc(a1-3)GalNAc): -0.141
- glycan array binding signal (z-score) (GalNAc(b1-4)GlcNAc): 1.29
- glycan array binding signal (z-score) [14]: 1.72
- glycan array binding signal (z-score) (GalNAc(b1-4)GlcNAc6S): -0.779
- glycan array binding signal (z-score) (GalNAc3S(b1-4)GlcNAc3S): -0.087
- glycan array binding signal (z-score) (Glc(b1-4)Glc): 0.122
- glycan array binding signal (z-score) (GlcA(b1-6)Gal): 0.013
- glycan array binding signal (z-score) [15]: 2.65
- glycan array binding signal (z-score) [16]: 1.28
- glycan array binding signal (z-score) [17]: -0.536
- glycan array binding signal (z-score) [18]: -0.112
- glycan array binding signal (z-score) [19]: 1.33
- glycan array binding signal (z-score) [20]: 0.967

Reference: the supplement of paper PMC8728848
